These results are taken from the supplement of paper PMC12340641.

In all, about 1,000 compounds were measured (“relative growth recovery (pomalidomide 10 uM = 100%, DMSO = 0%)”: median about -1.6, highest 2% from about 21 on). The full list was thinned out, with the highest values kept by preference.

For the assay, the system named is HEK293FT dCK*-IKZF1. Kind of assay: relative growth recovery (pomalidomide 10 uM = 100%, DMSO = 0%); higher = more growth rescue (IKZF1 fusion degradation). As to conditions: compound concentration: 5 uM; AraC concentration: 0.3 uM; overnight pretreatment + 4 days AraC. On the procedure: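 Growth recovery screen of the molecular-glue-like (Specs) library. HEK293FT cells expressing a dCK*-IKZF1 fusion (primary) or dCK* alone (counter) were pretreated overnight with compound at 5 uM, then given 0.3 uM AraC for 4 days. Hoechst nuclei were counted by imaging. Primary: normalised to pomalidomide (100%) and DMSO (0%), mean of 2 replicates. Counter: normalised to no-AraC (100%) and AraC+DMSO (0%), single replicate.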
For `Cc1cc(C)nc(NS(=O)(=O)c2ccc(NC(=O)c3ccc(S(=O)(=O)N(C)C)cc3)cc2)n1`, the relative growth recovery was -5.78%.

On to `Cc1ccnc(NS(=O)(=O)c2ccc(NC(=O)c3ccc(Cl)cc3[N+](=O)[O-])cc2)n1`, for which the relative growth recovery was determined as -0.255%.

In the case of `O=C(CSc1nnc2c(n1)[nH]c1ccccc12)Nc1ccc(F)cc1`, the relative growth recovery turned out to be 7.2%.

On to `Cc1cc(NS(=O)(=O)c2ccc(NC(=O)COc3ccccc3Cl)cc2)nc(C)n1`, for which the relative growth recovery was 3.46%.

`Cc1csc(Nc2cccc(C3CCCN3C(=O)CCOc3ccccc3C)n2)n1` (configuration not stated): the relative growth recovery was 11.5%.

`CCOc1cc(C(=O)Nc2ccc(S(=O)(=O)Nc3ncccn3)cc2)cc(OCC)c1OCC`: the relative growth recovery is 0.09%.

As for `COc1ccc(Cl)c2c1[nH]c1nc(SCC(=O)Nc3ccc(F)cc3)nnc12`, the relative growth recovery was -2.51%.

Consider `COc1cccc(CCC(=O)N2CCOC(c3cccc(Nc4ncc(C)s4)n3)C2)c1` (configuration not stated), for which the relative growth recovery was 15.8%.

Regarding `Cc1nc(Nc2cccc(C3CCCN3C(=O)CCOc3cccc(F)c3)n2)sc1C` (configuration not stated), the relative growth recovery turned out to be 8.19%.

Consider `O=C1CCC(N2C(=O)c3ccc(N4CCC(C(=O)O)CC4)cc3C2=O)C(=O)N1` (configuration not stated), for which the relative growth recovery is 1.72%.

Regarding `CC(=O)N1CCC(c2cccc(Nc3ncc(C)s3)n2)CC1`, the relative growth recovery was -19%.

On to `CC(=O)N1CCCC1c1csc(Nc2ccccn2)n1` (configuration not stated), for which the relative growth recovery is -4.06%.

Regarding `Cc1ccc(Nc2nc(C3CCCN(CC(N)=O)C3)cs2)nc1` (configuration not stated), the relative growth recovery was -5.75%.

`O=C(Nc1ccc(S(=O)(=O)Nc2ncccn2)cc1)c1cccc(Br)c1`: the relative growth recovery was -4.75%.

Turning to `CCCCc1cnc(Nc2cccc(C3CCN(C(=O)[C@@H]4CCCCN4)CC3)n2)s1`, the relative growth recovery is -11.4%.

As for `CCCN1CC(C(=O)N2CCC(c3cccc(Nc4ncc(C)s4)n3)CC2)CC1=O` (configuration not stated), the relative growth recovery was -5.35%.

In the case of `Cc1cc(C)nc(NS(=O)(=O)c2ccc(NC(=O)c3ccc(Cl)cc3Cl)cc2)n1`, the relative growth recovery is -0.215%.

In the case of `CC(=O)NC1(CC(=O)N2CCC(c3cccc(Nc4ncc(C)s4)n3)CC2)CCCCC1`, the relative growth recovery was -11.7%.

Take `CC(C)Nc1nc(NC(C)C)nc(NS(=O)(=O)c2ccc(N)cc2)n1`: the relative growth recovery was -1.87%.

Regarding `O=C(Nc1ccc(S(=O)(=O)Nc2ncccn2)cc1)c1ccc([N+](=O)[O-])cc1`, the relative growth recovery is -0.33%.

Regarding `COc1ccc(NC(=O)CN2CCC(c3cccc(Nc4ncc(C)s4)n3)CC2)cc1`, the relative growth recovery is -11%.

As to `CCCOc1ccc(C(=O)Nc2ccc(S(=O)(=O)Nc3ncccn3)cc2)cc1`, the relative growth recovery was -3.33%.

As for `CCC(Oc1ccccc1)C(=O)Nc1ccc(S(=O)(=O)Nc2ncccn2)cc1` (configuration not stated), the relative growth recovery turned out to be 78.9%.

For the compound `O=C1CCC(N2C(=O)c3cc(F)c(N4CCC(Cn5cc(C(=O)O)cn5)CC4)cc3C2=O)C(=O)N1` (configuration not stated), the relative growth recovery was -2%.

Take `COc1ccc(CCC(=O)N2CCOC(c3cccc(Nc4ncc(C)s4)n3)C2)cc1` (configuration not stated): the relative growth recovery was 15.7%.

Regarding `Cc1cnc(Nc2cccc(C3CCN(C(=O)C45CC6CC(CC(C6)C4)C5)CC3)n2)s1`, the relative growth recovery is 1.16%.

In the case of `Cc1ccn2cc(C(=O)N3CCCC3c3cccc(Nc4nc(C)c(C)s4)n3)nc2c1` (configuration not stated), the relative growth recovery was 39.7%.

Consider `Cc1csc(Nc2cccc(C3CN(C(=O)CCC4CCCC4)CCO3)n2)n1` (configuration not stated), for which the relative growth recovery stood at 21%.

Consider `Cc1csc(Nc2cccc(C3CCN(CC(=O)N4CCC(C(N)=O)CC4)CC3)n2)n1`, for which the relative growth recovery was 5.36%.

Consider `Cc1nc(Nc2cccc(C3CCCN3C(=O)CCCN3C(=O)CNC3=O)n2)sc1C` (configuration not stated), for which the relative growth recovery is 3.93%.

In the case of `CC(=O)Nc1ccc(S(=O)(=O)N(C#N)c2nc(C)cc(C)n2)cc1`, the relative growth recovery is 4.26%.

Consider `COc1ccc2[nH]c3nc(SCC(=O)Nc4cc(Cl)ccc4OC)nnc3c2c1`, for which the relative growth recovery is -18.5%.

As for `O=C(CCCOc1ccc(Cl)cc1)Nc1ccc(S(=O)(=O)Nc2ncccn2)cc1`, the relative growth recovery is 0.13%.

Take `O=C(O)COCCOCCNc1cc2c(cc1F)C(=O)N(C1CCC(=O)NC1=O)C2=O` (configuration not stated): the relative growth recovery stood at -7.7%.

`CC(=O)Nc1ccc(-c2csc(Nc3ccccn3)n2)cc1`: the relative growth recovery is 2.7%.

`Cc1cnc(Nc2cccc(C3CN(C(=O)C4CCOC4)CCO3)n2)s1` (configuration not stated): the relative growth recovery was -8.06%.

Regarding `CC(C)N(C(=O)CN1CCOC(c2cccc(Nc3nccs3)n2)C1)C1CCCCC1` (configuration not stated), the relative growth recovery was -2.24%.

`Cc1csc(Nc2cccc(C3CCCN3C(=O)CCCc3ccc(F)cc3)n2)n1` (configuration not stated): the relative growth recovery was 0.885%.

Regarding `CN(CCN1CCC(C(=O)O)CC1)c1cccc2c1C(=O)N(C1CCC(=O)NC1=O)C2=O` (configuration not stated), the relative growth recovery was 5.47%.

As for `Cc1csc(Nc2cccc(C3CN(C(=O)CCn4ncc5ccccc54)CCO3)n2)n1` (configuration not stated), the relative growth recovery was 18.8%.

As for `Cc1ccc(/C=C/C(=O)Nc2ccc(S(=O)(=O)Nc3ncccn3)cc2)cc1`, the relative growth recovery amounted to -2.17%.

Take `Cc1nc(Nc2cccc(C3CCN(C(=O)CCc4c(C)n[nH]c4C)CC3)n2)sc1C`: the relative growth recovery amounted to 26%.

Regarding `Cc1csc(Nc2cccc(C3CCN(C(=O)Cn4nc(C)cc4C)CC3)n2)n1`, the relative growth recovery was 16.9%.

`COCCC(=O)N1CCC(c2cccc(Nc3nc(C)c(C)s3)n2)CC1`: the relative growth recovery came to 9.99%.

As for `CC(=O)Nc1ccc(S(=O)(=O)Nc2ncccn2)cc1`, the relative growth recovery was -3.27%.

On to `COc1ccc(-c2csc(Nc3ccc(S(=O)(=O)Nc4cc(OC)nc(OC)n4)cc3)n2)cc1`, for which the relative growth recovery was -2.94%.

For the compound `C[C@@H](N)C(=O)N1CCC(CO)(c2cccc(Nc3ncc(-c4ccccc4)s3)n2)CC1`, the relative growth recovery was -18.2%.

Regarding `Cc1cnc(Nc2cccc(C3CCCN3C(=O)c3nccc4ccccc34)n2)s1` (configuration not stated), the relative growth recovery was 2.39%.

For `COc1ccccc1OCC(=O)Nc1ccc(S(=O)(=O)Nc2ncccn2)cc1`, the relative growth recovery is 1.59%.

On to `Cc1cc(Cl)ccc1OCC(=O)Nc1ccc(S(=O)(=O)Nc2ncccn2)cc1`, for which the relative growth recovery is -2.19%.

Regarding `COc1ccc2[nH]c(SCC(=O)Nc3ncccn3)nc2c1`, the relative growth recovery is 1.53%.

For `Cc1cnc(Nc2cccc(C3CCN(C(=O)C4(NC(=O)CC(C)(C)C)CCCCC4)CC3)n2)s1`, the relative growth recovery came to -16.1%.

Turning to `Cc1csc(Nc2cccc(C3CN(C(=O)Cn4nc(C)ccc4=O)CCO3)n2)n1` (configuration not stated), the relative growth recovery was 1.32%.

For `Cc1nc(Nc2cccc(C3CCCN3C(=O)COc3ccc(F)cc3)n2)sc1C` (configuration not stated), the relative growth recovery is 14.4%.

In the case of `Nc1ccc(Oc2ccc3c(c2)C(=O)N(CCO)C3=O)cc1`, the relative growth recovery is 2.76%.

In the case of `Cc1cc(C)nc(NS(=O)(=O)c2ccc(NC(=O)CSc3nc4c(cc3C#N)CCC4)cc2)n1`, the relative growth recovery is -6.17%.

In the case of `Cc1csc(Nc2cccc(C3CCCN3C(=O)CC3CC(C)(C)NC(C)(C)C3)n2)n1` (configuration not stated), the relative growth recovery came out at -0.835%.

Regarding `CCOCc1ccc(C(=O)N2CCC(c3cccc(Nc4ncc(C)s4)n3)CC2)cc1`, the relative growth recovery was 29.5%.

As to `Cc1cnc(NC(=O)CN2CCC(c3cccc(Nc4nc(C)c(C)s4)n3)CC2)s1`, the relative growth recovery came to 30.3%.

For `COc1cc(NS(=O)(=O)c2ccc(NC(=O)COc3ccc(C)cc3)cc2)nc(OC)n1`, the relative growth recovery was 1.75%.

In the case of `CC(C)Cc1nc2ccccc2n1CC(=O)N1CCC(Cc2cccc(Nc3nccs3)n2)CC1`, the relative growth recovery was determined as -1.89%.

For `Cc1cnc(Nc2cccc(C(C(=O)N(C)C)C3CCN(C(=O)[C@H](CC(C)C)NC(=O)OC(C)(C)C)CC3)n2)s1` (some centres not stated), the relative growth recovery is 3.71%.
